ChEMBL document CHEMBL1961873, “Compounds: GSK PKIS; Assays: Nanosyn kinase panel” (2012)

Legend:
[1] = target: T1, Serine/threonine-protein kinase D2 (Homo sapiens) (UniProt Q9BZL6); settings: at 1 µM;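 also: mean value of PRKD2 inhibition, from the GSK PKIS screening panel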
T1 sequence (whole entry): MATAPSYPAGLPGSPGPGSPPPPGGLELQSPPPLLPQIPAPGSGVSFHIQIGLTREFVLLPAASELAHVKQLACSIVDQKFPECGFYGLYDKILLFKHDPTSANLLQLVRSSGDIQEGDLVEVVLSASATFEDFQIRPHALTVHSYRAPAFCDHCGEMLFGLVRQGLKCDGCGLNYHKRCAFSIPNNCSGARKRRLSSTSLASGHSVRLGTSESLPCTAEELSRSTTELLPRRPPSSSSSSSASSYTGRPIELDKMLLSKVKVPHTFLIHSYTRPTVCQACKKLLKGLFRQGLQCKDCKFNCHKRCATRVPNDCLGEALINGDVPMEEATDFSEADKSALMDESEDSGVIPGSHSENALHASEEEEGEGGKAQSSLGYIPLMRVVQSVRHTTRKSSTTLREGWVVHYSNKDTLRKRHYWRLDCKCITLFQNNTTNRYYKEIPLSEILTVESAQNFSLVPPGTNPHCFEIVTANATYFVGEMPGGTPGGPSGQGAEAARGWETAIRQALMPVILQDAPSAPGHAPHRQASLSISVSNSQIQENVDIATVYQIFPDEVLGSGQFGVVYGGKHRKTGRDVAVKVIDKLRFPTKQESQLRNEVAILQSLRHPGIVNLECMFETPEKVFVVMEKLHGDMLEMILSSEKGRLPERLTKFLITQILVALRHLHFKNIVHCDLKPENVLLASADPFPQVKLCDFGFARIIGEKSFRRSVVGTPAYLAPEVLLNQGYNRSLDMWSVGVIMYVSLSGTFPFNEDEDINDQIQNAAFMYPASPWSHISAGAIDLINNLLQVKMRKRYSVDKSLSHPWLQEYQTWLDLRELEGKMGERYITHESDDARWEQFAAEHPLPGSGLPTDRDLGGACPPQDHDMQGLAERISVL

[2] = target: T2, Serine/threonine-protein kinase D3 (Homo sapiens) (UniProt O94806); settings: at 0.1 µM
T2 sequence (whole entry): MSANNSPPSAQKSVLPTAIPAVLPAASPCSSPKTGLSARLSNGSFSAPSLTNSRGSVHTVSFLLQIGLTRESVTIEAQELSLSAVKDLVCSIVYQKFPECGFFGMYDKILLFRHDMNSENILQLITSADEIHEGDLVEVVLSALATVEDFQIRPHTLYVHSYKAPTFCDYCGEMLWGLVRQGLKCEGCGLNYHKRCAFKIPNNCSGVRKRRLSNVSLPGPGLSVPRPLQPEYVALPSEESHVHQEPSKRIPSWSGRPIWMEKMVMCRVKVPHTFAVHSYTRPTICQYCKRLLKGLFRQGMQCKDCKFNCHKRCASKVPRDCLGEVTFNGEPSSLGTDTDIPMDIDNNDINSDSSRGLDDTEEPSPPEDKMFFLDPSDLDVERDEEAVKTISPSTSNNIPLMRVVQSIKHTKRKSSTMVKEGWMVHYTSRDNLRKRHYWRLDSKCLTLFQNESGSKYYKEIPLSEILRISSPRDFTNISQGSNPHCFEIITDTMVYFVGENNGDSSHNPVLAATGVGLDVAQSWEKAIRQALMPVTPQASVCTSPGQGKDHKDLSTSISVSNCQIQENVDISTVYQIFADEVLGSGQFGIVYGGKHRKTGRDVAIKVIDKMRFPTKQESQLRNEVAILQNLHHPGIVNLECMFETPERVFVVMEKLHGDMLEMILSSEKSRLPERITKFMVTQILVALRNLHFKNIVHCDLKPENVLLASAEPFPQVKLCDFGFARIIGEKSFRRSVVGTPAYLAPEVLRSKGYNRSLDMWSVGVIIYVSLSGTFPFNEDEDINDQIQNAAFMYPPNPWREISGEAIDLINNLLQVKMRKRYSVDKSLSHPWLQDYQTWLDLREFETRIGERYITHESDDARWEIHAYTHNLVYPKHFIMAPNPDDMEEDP

[3] = target: T2, Serine/threonine-protein kinase D3 (Homo sapiens); settings: at 1 µM
[4] = target: T3, cGMP-dependent protein kinase 1 (Homo sapiens) (UniProt Q13976); settings: at 0.1 µM
T3 sequence (whole entry): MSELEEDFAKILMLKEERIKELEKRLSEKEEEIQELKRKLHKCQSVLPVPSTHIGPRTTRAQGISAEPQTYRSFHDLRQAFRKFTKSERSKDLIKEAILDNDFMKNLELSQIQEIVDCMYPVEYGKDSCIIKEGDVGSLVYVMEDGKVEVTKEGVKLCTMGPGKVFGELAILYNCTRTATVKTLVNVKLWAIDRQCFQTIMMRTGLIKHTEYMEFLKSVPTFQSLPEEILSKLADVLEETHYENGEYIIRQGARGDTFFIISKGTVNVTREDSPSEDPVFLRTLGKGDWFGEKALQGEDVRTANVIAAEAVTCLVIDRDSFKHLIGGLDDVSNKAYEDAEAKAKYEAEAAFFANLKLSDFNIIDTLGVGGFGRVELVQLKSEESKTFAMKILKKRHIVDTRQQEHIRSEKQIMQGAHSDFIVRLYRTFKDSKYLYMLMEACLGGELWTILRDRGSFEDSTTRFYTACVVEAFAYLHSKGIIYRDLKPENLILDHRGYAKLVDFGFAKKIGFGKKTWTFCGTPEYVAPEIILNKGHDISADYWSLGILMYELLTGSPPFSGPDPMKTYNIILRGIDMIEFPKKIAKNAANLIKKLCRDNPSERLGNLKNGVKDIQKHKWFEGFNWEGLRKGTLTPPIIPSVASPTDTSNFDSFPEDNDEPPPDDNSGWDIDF

[5] = target: T3, cGMP-dependent protein kinase 1 (Homo sapiens); settings: at 1 µM
[6] = target: T4, cGMP-dependent protein kinase 2 (Homo sapiens) (UniProt Q13237); settings: at 0.1 µM
T4 sequence (whole entry): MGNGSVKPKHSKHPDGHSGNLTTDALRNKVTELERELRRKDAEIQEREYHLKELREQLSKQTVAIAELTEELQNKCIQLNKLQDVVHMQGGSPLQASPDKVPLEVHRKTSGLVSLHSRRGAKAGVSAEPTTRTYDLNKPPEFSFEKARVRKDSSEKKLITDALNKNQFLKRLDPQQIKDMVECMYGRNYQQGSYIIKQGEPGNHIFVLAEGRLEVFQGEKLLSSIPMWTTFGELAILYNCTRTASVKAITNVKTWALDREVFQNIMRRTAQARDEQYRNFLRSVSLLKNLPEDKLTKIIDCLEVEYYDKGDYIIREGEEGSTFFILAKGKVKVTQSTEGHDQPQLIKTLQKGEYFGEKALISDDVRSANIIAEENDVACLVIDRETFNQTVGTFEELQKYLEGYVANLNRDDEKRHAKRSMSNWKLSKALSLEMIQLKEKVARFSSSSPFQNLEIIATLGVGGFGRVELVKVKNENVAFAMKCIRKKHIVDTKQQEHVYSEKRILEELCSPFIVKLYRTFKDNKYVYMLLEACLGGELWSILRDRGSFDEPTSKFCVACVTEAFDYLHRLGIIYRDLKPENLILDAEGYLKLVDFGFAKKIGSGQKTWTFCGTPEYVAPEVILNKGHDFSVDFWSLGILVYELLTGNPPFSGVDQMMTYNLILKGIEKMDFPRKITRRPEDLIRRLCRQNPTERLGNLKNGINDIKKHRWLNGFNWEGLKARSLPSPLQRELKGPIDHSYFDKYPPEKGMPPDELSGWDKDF

[7] = target: T4, cGMP-dependent protein kinase 2 (Homo sapiens); settings: at 1 µM
[8] = target: T5, cAMP-dependent protein kinase catalytic subunit PRKX (Homo sapiens) (UniProt P51817); settings: at 0.1 µM
T5 sequence (whole entry): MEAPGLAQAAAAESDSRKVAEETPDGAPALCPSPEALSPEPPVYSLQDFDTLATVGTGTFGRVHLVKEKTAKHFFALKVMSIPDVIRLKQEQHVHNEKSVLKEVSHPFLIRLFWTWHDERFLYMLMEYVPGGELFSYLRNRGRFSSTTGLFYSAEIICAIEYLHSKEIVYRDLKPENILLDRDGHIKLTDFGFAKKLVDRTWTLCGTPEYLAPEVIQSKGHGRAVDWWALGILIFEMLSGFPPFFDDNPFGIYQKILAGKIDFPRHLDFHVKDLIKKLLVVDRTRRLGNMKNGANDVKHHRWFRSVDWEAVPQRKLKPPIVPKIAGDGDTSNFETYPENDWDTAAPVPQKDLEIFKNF

[9] = target: T5, cAMP-dependent protein kinase catalytic subunit PRKX (Homo sapiens); settings: at 1 µM
[10] = target: Rho-associated protein kinase 1 (Homo sapiens) (UniProt Q13464); settings: at 0.1 µM;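 also: values are mean percent inhibition of ROCK1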
Chain of Rho-associated protein kinase 1 (Homo sapiens) (Q13464 2-1354 limits assumed): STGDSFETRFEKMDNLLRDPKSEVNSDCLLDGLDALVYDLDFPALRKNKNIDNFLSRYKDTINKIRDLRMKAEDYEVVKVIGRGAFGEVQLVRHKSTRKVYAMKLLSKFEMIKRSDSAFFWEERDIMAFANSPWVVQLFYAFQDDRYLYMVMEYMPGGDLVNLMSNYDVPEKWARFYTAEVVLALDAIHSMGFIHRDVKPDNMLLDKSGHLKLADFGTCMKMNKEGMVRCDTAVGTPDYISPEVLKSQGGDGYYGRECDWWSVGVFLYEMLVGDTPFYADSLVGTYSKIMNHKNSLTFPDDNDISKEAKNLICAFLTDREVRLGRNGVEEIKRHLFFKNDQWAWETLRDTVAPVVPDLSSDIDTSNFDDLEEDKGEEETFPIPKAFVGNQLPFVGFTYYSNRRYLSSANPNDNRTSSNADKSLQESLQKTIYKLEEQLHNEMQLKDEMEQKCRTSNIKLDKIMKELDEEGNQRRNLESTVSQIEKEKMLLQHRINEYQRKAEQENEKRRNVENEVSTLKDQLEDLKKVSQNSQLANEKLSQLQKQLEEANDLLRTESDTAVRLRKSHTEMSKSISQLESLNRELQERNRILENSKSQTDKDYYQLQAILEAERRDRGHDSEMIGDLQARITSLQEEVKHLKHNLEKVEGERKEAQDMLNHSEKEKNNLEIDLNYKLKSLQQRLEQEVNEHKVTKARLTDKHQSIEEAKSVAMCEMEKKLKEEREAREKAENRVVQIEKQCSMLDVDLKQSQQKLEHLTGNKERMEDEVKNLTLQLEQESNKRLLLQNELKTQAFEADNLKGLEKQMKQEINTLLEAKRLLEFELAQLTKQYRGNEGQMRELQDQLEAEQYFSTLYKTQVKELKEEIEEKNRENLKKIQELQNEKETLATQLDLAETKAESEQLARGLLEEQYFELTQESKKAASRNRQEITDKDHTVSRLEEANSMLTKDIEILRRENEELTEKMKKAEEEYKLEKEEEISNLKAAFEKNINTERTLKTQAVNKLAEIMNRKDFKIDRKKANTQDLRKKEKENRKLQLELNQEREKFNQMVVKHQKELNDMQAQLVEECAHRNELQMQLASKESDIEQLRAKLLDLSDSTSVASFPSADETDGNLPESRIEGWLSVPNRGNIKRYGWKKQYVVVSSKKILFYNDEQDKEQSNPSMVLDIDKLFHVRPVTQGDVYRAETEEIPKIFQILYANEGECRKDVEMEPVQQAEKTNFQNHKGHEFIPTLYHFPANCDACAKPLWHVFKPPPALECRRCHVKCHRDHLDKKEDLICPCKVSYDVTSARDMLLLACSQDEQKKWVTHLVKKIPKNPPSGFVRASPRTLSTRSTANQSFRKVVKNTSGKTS

Row | Structure (SMILES) | inhibition [1] [%] | inhibition [2] [%] | inhibition [3] [%] | inhibition [4] [%] | inhibition [5] [%] | inhibition [6] [%] | inhibition [7] [%] | inhibition [8] [%] | inhibition [9] [%] | inhibition [10] [%]
1 | CCNC(=O)O[C@H]1CN[C@H](C#Cc2cc3ncnc(Nc4ccc(OCc5cccc(F)c5)c(Cl)c4)c3s2)C1 | 3.71 | 2.4 | 3.78 | 2.33 | 3.36 | -0.03 | 2.81 | -0.14 | -0.33 | 0.96
2 | [O-][S+]1CCN(Cc2ccc(-c3ccc4ncnc(Nc5ccc(OCc6cccc(F)c6)c(Cl)c5)c4c3)o2)CC1 | 6.63 | 4.66 | 6.53 | 3.87 | 3.85 | 3.53 | 5.63 | 2.88 | 2.98 | 2.1
3 | O=C(Nc1n[nH]c2cc(-c3ccc(F)cc3)ccc12)C1CC1 | 4.37 | 3.68 | 5.25 | 4.3 | 6.58 | 3.33 | 5.58 | 2.23 | 3.66 | 6.12
4 | c1ccc(COc2ccc(Nc3ncnc4ccc(-c5ccco5)cc34)cc2)cc1 | 2.58 | 1.12 | 1.43 | -0.44 | 0.71 | 0.02 | 1.35 | 2.22 | 0.89 | 0.21
5 | COC(=O)c1sc(-n2cnc3cc(OC)c(OC)cc32)cc1OCc1ccccc1C(F)(F)F | 5.96 | 4.17 | 5.73 | 2.01 | 4.24 | 1.58 | 3.35 | -0.14 | 0.19 | 0.1
6 | CCCN1CCC(c2ccc(Nc3nc(Nc4cc(F)ccc4C(N)=O)c4cc[nH]c4n3)c(OC)c2)CC1 | 75.7 | 13.6 | 65.9 | 9.75 | 46.5 | 8.54 | 47 | 1.4 | 4.23 | 17.2
7 | COc1ccc(-c2nn3ncccc3c2-c2ccnc(Nc3ccc4c(c3)OCCO4)n2)cc1 | 9.73 | 2.09 | 8.59 | -0.47 | -2.7 | 0.2 | -1.06 | 0.59 | -0.08 | 0.43
8 | Fc1ccc(-c2nn3ncccc3c2-c2ccnc(Nc3ccc4c(c3)OCCO4)n2)cc1 | 52.1 | 8 | 48.4 | 2.53 | 4.25 | 2.03 | 3.43 | 0.43 | 0.09 | -0.74
9 | CCc1nn2ncccc2c1-c1ccnc(NC2CC2)n1 | 3.14 | 1.73 | 2.57 | 1.92 | 3.59 | 0.96 | 3.27 | 1.66 | 0.72 | 0.66
10 | Fc1cccc(COc2ccc(Nc3ncnc4sc(-c5ccco5)cc34)cc2Cl)c1 | 2.52 | 5.28 | 4.41 | 2.93 | 1.81 | 1.59 | -0.65 | 2.01 | 2.86 | 2.54
11 | O=S(=O)(CCNCc1ccc(-c2ccc3ncnc(Nc4ccc(OCc5cccc(F)c5)c(Cl)c4)c3c2)o1)c1ccccc1 | 4.53 | 5.12 | 5.2 | 4.89 | 3.93 | 3.34 | 3.34 | 2.74 | 2.77 | 2.37
12 | CS(=O)(=O)CCNCc1coc(-c2ccc3ncnc(Nc4ccc(OCc5ccccc5)cc4)c3c2)c1 | 2.1 | 2.3 | 3.06 | 1.72 | 3.25 | 1.73 | 3.41 | 1.12 | 0.96 | 0.65
13 | c1ccc(-c2nc3n(c2-c2ccc4c(c2)OCO4)CCC3)nc1 | 4.47 | 2.58 | 5.25 | 2.47 | 2.75 | 1.67 | 2.85 | 0.87 | 3.61 | 3.64
14 | CNC(=O)c1cc(-c2ccc(F)cc2)cc(-c2ccc(S(=O)(=O)N3CCCC3)cc2)c1N | 1.98 | 3.24 | 3.34 | 1.61 | 2.76 | 1.41 | 0.53 | 2.59 | 1.29 | 1.6
15 | CCn1c(-c2nonc2N)nc2c(C#CC(C)(C)O)ncc(OC3CCNCC3)c21 | 11.1 | 3.96 | 14.2 | 31.1 | 77.4 | 60.5 | 83.2 | 74.4 | 89 | 3.14
16 | Nc1nc(-c2ccc(F)cc2)c(-c2ccc3ncccc3n2)s1 | 51.9 | 8.64 | 41.8 | 0.69 | 4.97 | 2.78 | 4.3 | 2.61 | 3.14 | 0.86
17 | COc1ccc(CNC(=O)c2ccc(-c3cc(-c4nnc(C)o4)ccc3C)cc2)cc1 | 1.08 | 0.4 | 0.26 | 3.61 | 3.68 | 2.93 | 4.96 | 3.88 | 6.21 | 2.49
